Results reported in PubChem BioAssay AID1578 (Sanford-Burnham Center for Chemical Genomics, 2009).
The campaign covered roughly 290,000 compounds. About 3,000 (1%) were called active. Many of the other results were omitted from the sample, so actives are more common in it than they were. A number with no mark means an inactive call. Cut-off read from the data, not from the text of the source: active = inhibition mostly above about 36% (no sharp cut-off); inactive = mostly below about 34%.

Experiment: NOD1 signaling inhibitors, primary screen, cell-based, luminescence, uHTS (AID 1578);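 note: HEK-293T reporter cells stimulated with the NOD1 agonist gamma-tri-DAP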
Conditions: NOD1-driven NF-kB luciferase reporter cells, at 4 µM, hits give high values

SMILES | inhibition
COc1ccc([N+](=O)[O-])c(S(=O)(=O)c2ccccc2)n1 | 61.7% (active)
CN1C(=O)/C(=C/c2cccc(Cl)c2)Sc2ccc(C(=O)NCc3cccnc3)cc21 | 4.4%
O=Nc1c(O)n(Cc2cccc(Cl)c2)c2ccccc12 | 34.1%
CC[n+]1c(/C=C2/C=C(C)CC(C)(C)C2)sc2ccc(OC)cc21 | 77.4% (active)
CCOC(=O)C1CCN(Cc2cc(C(C)(C)C)c(O)c(C(C)(C)C)c2)CC1 | 43.8% (active)
Cc1cc(C(=O)CC#N)c(C)n1-c1c(C)n(C)n(-c2ccccc2)c1=O | -19.8%
Cc1nc(C(=O)NCc2ccccc2)sc1C1(C)CC(c2cccc([N+](=O)[O-])c2)=NO1 (centres undefined) | -0.1%
Cc1ccc(OCc2cc(C(=O)NCc3cc(F)ccc3C)no2)cn1 | -13.5%
O=C(Nc1cc(Sc2ccccn2)cc([N+](=O)[O-])c1)c1ccc([N+](=O)[O-])cc1 | 45.6%
O=C(NC(N1CCOCC1)C(Cl)(Cl)Cl)c1ccc(F)cc1 (centres undefined) | -23.2%
CCCOc1ccc(/C=N/Nc2ccccc2[N+](=O)[O-])c(O)c1 | 55.7%
CC(C)Nc1nnc(SCC(=O)Nc2ccc(F)cc2)s1 | -8.4%
CC(=C/c1ccc(C(C)C)cc1)/C=N/NC(=O)CSc1ccccn1 | -42.7%
CCOc1ccc2c(c1)OC(c1ccc(C)cc1)(C(F)(F)F)NC2=O (centres undefined) | 101% (active)
CC(C)=CC1C=C(C)C(C)C2C(=O)NNC(=O)C12 (centres undefined) | 10.4%
CCOc1ccc(S(=O)(=O)Nc2cc(F)ccc2F)c2cccnc12 | -15.4%
COCCNC(=S)N(CCc1c(C)[nH]c2ccccc12)Cc1ccco1 | -30.2%
CSc1ccc(/C=N/Nc2ccc(Cl)c(C(=O)O)c2)cc1 | -22.8%
CNC(=S)N(CCc1c(C)[nH]c2ccc(Cl)cc12)Cc1cccnc1 | 46.2% (active)
[O-][n+]1c2c(c3c4non(O)c4ccc31)CCCC2 | 79.7% (active)
CCOc1cc(Br)c(Br)c(C=Nc2ccc(NC(C)=O)cc2)c1O | 78% (active)
COc1ccc(-c2noc(N3CCC(C(=O)NCc4ccccc4Cl)CC3)n2)cc1 | 49.5%
O=S(=O)(c1ccc(F)c(F)c1F)N1CCN(C(=S)NC2CC3CCC2C3)CC1 (centres undefined) | -22.5%

SMILES | inhibition
CCc1cccc(N(C(=O)c2csnn2)C(C(=O)NC2CCCC2)c2cccnc2)c1 (centres undefined) | -10.2%
C=CCN1C(=O)C(CC(=O)O)SC1=Nc1ccc(C)cc1 (centres undefined) | -23.8%
Nc1nc(-c2ccccc2)c(N=Nc2ccc(Cl)cc2)s1 | 14.5%
OCCN1CCN(c2cc(C(F)(F)F)nc3ccccc23)CC1 | -6.8%
CCOC(=O)CSc1nnc(Cn2c(=O)sc3ccccc32)n1-c1ccccc1C | 5.4%
Cc1ccc(C(=O)Nc2cccc(C(F)(F)F)c2)cc1Nc1cnccn1 | -3.7%
COc1ccc2cc(CO)c(Cl)nc2c1 | -28.1%
COc1ccc(-c2nnc(Nc3nc4c(OC)cccc4s3)o2)cc1 | -20.8%
CCOC(=O)C1CCN(CCC(=O)Nc2ccc(C)cc2)CC1 | -32.1%
CC(=O)c1ccc(N2CCN(C(=O)C(=O)c3cn(CC(=O)N4CCCCCC4)c4ccccc34)CC2)cc1 | -25.9%
O=C(NCCOc1ccccc1)c1ccc2c(c1)OCO2 | 55.9% (active)
S=c1sc2c(N3CCN(Cc4ccccc4)CC3)ncnc2n1-c1ccccc1 | -6.8%
COc1ccc2c(c1)c1nc3n(c(=O)c1n2CC(=O)Nc1cc(C)[nH]n1)CCS3 | 63.4% (active)
CC(NS(=O)(=O)c1ccc(NC(=O)N2CCCCC2)cc1)c1ccccc1 (centres undefined) | -19.3%
COc1ccccc1N=c1oc2c(OC)cccc2cc1C(=O)NCc1ccco1 | -182%
COc1ccc(/C=C/C(=O)Nc2cc(C)nn2-c2nc3ccccc3[nH]2)cc1 | 17.4%
CCCN(CC(=O)Nc1ccc(C(C)=O)cc1)CC(=O)Nc1ccccc1C | -32.2%
Cc1cc(C)cc(OCC(=O)Nc2ccc(CN3CCCCC3)cc2)c1 | -37.6%
COc1ccc(NC(=O)c2ccccn2)cc1S(=O)(=O)N1CCOCC1 | -33.7%
O=C(NCCCn1ccnc1)/C(=C/c1ccccc1)NC(=O)c1ccccc1 | 32.8%
Cc1nn(Cc2ccc(F)cc2)c(C)c1NC(=O)CCCn1nc([N+](=O)[O-])cc1C | -34.8%
COc1ccc(C(=O)Nc2cc(C)on2)cc1[N+](=O)[O-] | -31.1%
C(=N\n1cnnc1)/c1cccc2ccccc12 | 7.2%

SMILES | inhibition
c1ccc(CNc2ncnc3ccccc23)cc1 | -16.1%
Cc1c(C2=CCN(S(=O)(=O)c3ccc(Br)cc3)CC2)c2ccccc2n1C | 0.5%
CCOC(=O)Cn1nnnc1CN(Cc1ccc(OC)cc1)Cc1cc2cc(C)cc(C)c2[nH]c1=O | -21.1%
COc1ccc2[nH]c(=O)c(CN(CC3CCCO3)C(=S)Nc3ccccc3)cc2c1 (centres undefined) | -31.7%
O=C1CN(/N=C/c2ccc([N+](=O)[O-])o2)C(=O)N1 | -4.5%
O=C(CCN1C(=O)/C(=C/c2ccccc2)SC1=S)NNC(=O)c1ccncc1 | -47.5%
COc1cc(OC)cc(C(=O)N[C@H](C(=O)OCc2cc(=O)oc3cc(C)ccc23)C(C)C)c1 | -34.2%
CN(Cc1ccccc1)c1ncnc2sccc12 | 32.5%
Cc1cc(C)cc(C(=O)NC2CC(C)(C)NC(C)(C)C2)c1 | -11.3%
COc1cccc(CC(NC(C)=O)C(=O)NC2CCN(c3c4c(nc5ncnn35)CCC4)CC2)c1OC (centres undefined) | -26.4%
CCCCC(=O)Nc1nc2c(s1)COc1ccccc1-2 | 62.4% (active)
C=CCn1c(O)c(CN2CCCCC2)c(C)c(C#N)c1=O | -25.8%
COc1cc2ncnc(NCc3cccc(Cl)c3)c2cc1OC | 44.2%
O=c1c2ccccc2nc2n1CCS2 | -2.5%
Cc1nc(N2CCN(c3ccccn3)CC2)c2c(C)c(C(=O)Nc3ccc(F)cc3F)sc2n1 | 12.3%
COc1cc(-c2cc(C(=O)Nc3cccc(C(C)=O)c3)c3ccccc3n2)cc(OC)c1OC | 63.6% (active)
CCNc1oc(/C=C/c2ccc(OCC)cc2)nc1C#N | 64.9% (active)
Nc1nn(-c2ccccc2)c(N)c1N=Nc1ccc2c(c1)OCO2 | -68.3%
O=S(=O)(Nc1nc2ccccc2nc1Nc1ccc2c(c1)OCO2)c1ccccc1 | 57.6%
CCOC(=O)c1cnc2ccc(OC)cc2c1NCc1ccccc1 | 3.2%
CCNC(=S)N(Cc1ccc2c(c1)OCO2)C1CC(=O)N(c2ccc(F)cc2)C1=O (centres undefined) | -9.3%
O=C(Nc1ccc(C(=O)O)cc1)Nc1cccc([N+](=O)[O-])c1 | -12.4%
O=C1OCCN1c1c(-c2ccccc2)c(-c2cccs2)nc2c(-c3ccccc3)cccc12 | 66% (active)

SMILES | inhibition
CC1CCN(C(=O)c2ccccc2NC(=O)c2cccc(S(=O)(=O)N3CCOCC3)c2)CC1 | -2.3%
Cc1[nH]n(-c2ccccc2)c(=O)c1/C=N/N1CCOCC1 | 6.6%
O=C(N/N=C/c1ccc(OC(=O)c2cccc(F)c2)cc1)c1cccnc1 | -21%
COC(=O)C1C(=O)c2c(n[nH]c2C)CC1(C)C (centres undefined) | -14.2%
CCC(C)(C)c1ccc(OCCCC[n+]2ccc(C)cc2)c(C(C)(C)CC)c1 | 43.7%
Cc1cccc(-c2nc3c(c(SCC(N)=O)n2)CCCC3)c1 | -10.2%
O=C(C/C=N/OCc1ccc(Cl)cc1Cl)c1ccc(Cl)cc1 | 19.3%
C=CCN(c1nc(C)c(Br)c(OC)n1)S(=O)(=O)c1ccc(C)cc1 | -14%
CCC(C)NC(=O)C(Cc1ccccc1)n1cccc1 (centres undefined) | -8%
Clc1cccc2c3c([nH]c12)CCNC3 | 0.5%
COc1ccc(CCNC(=O)c2cccs2)cc1OC | -51.6%
Cc1ccc(N/C(=C\C(=O)c2ccccc2)C(=O)O)cc1 | -33.5%
CC1(C)Cc2c(sc3c2c(=N)n(Cc2ccco2)c(=O)n3CC(=O)Nc2ccc(Cl)cc2)CO1 | 1%
CC(Sc1cccc[n+]1[O-])C(=O)Nc1ccc([N+](=O)[O-])cc1Cl (centres undefined) | -22.4%
CCCC1C(C#N)=C(N)Oc2n[nH]c(C(C)(C)C)c21 (centres undefined) | -47.4%
Cc1cc(C)n(C(=O)/C(C#N)=N/Nc2cc(Cl)cc(Cl)c2)n1 | 40.4% (active)
N#Cc1c(N)nc(SCc2ccncc2)c(C#N)c1-c1cccs1 | 61.6%
CCCNC(=O)c1ccc(N2CCC3(CC2)CC(c2ccccc2)=NO3)c(NC(=O)c2cccc(C)c2)c1 | 43.2%
CSc1nc2c(c(=O)[nH]1)CCCC2 | -21.3%
CCCN1CCN(C(=O)c2oc3c(Cl)cccc3c2C)CC1 | 11.7%
O=S(=O)(CCSc1nc2ccccc2s1)c1nc2ccccc2s1 | 99% (active)
CC(=O)c1c(C)n(-c2ccc(C)cc2)c2ccc(O)cc12 | 33.3%
CC(C)C(NC(=O)c1ccc(F)cc1)C(=O)NCC1CCCO1 (centres undefined) | -6.2%

SMILES | inhibition
Cc1cccc(C)c1Nc1nnc(SCc2nc3ccccc3s2)s1 | -39.5%
COc1ccc(Cc2nnc(NC(=O)C(C)(C)C)s2)cc1 | -7.8%
CC(=O)Nc1cc2ccccc2oc1=O | -32.2%
Cc1ccc2c(c1)c1c3n2CCN(C(=O)CCl)C3CCC1 (centres undefined) | 52.3%
Brc1cccc(-c2nc3cccnc3nc2-c2cccc(Br)c2)c1 | 23.6%
CCN1CCN(c2nc3c(c(=O)n(C)c(=O)n3C)n2Cc2cccc3ccccc23)CC1 | -7.8%
O=C(Nc1nonc1NC(=O)c1cccs1)c1cccs1 | 58.9% (active)
CCn1c(CNC(=O)Cc2ccc(OC)cc2)nnc1SCC(=O)Nc1nccs1 | -10.4%
COc1ccc(/C=N/NC(=O)c2cccnc2)cc1O | 20%
COc1ccc(NC(=O)CN2CCN(c3c(C)cccc3C)CC2)cc1 | -8.8%
CC(c1ccon1)N(C)Cc1c(C(=O)N(C)Cc2ccccc2)nc2ccccn12 (centres undefined) | -38.7%
Cc1ccc(CNS(=O)(=O)c2ccc3c(c2)NC(=O)C(C)S3)cc1 (centres undefined) | 16.1%
COc1cc(NC(=O)CN(c2ccc(C)cc2)S(=O)(=O)c2c(C)noc2C)cc(OC)c1 | -34.4%
NS(=O)(=O)c1cccc(NC(=O)COC(=O)CCSc2ccccc2)c1 | -26.8%
COC(=O)c1c(NC(C)=O)sc(C(=O)N2CCOCC2)c1C | -4.7%
O=C(NCC(=O)N(c1cccc(F)c1)C(C(=O)NC1CCCC1)c1ccco1)c1ccco1 (centres undefined) | -35.9%
Cc1ccc2nc(SCc3ccccc3)c(C=O)c(=O)n2c1 | -41.8%
N#C/C(=C\C=C\c1ccccc1)C(=O)N1CCCC1 | 23.1%
Cc1nc(SCC(N)=O)c(C#N)c(C)c1C | 5.5%
COc1cc(/C=N/O)ccc1OCc1ccc(C(=O)O)cc1 | 100% (active)
COCc1nnc(NC(=O)C2CCN(C(=O)c3ccco3)CC2)s1 | -4%
CCOC(=O)C1=C(N)Oc2cc(O)ccc2C1c1cccc([N+](=O)[O-])c1 (centres undefined) | 41.2%
